For 20 molecules, Potency and activity change, negative = cytotoxic results are on record in PubChem BioAssay (NCATS).

Each structure is given as a SMILES string. Records with an inconclusive call do not appear. Values without a mark were called inactive. Activity calls are given as the source filed them. Calls come from the whole dose curve; as a rule, active = well fitted curve in the direction sought with a large enough effect; inconclusive = small, poorly fitted or top-dose-only effect, or another doubt; inactive = no such curve, though single readings can be large; an effect the other way counts as inactive or inconclusive.

The nature of experiment [1]: qHTS of pediatric cancer cell lines to identify multiple opportunities for drug repurposing: Primary screen for NB1643 cells (AID 1347099).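 For activity change, negative = cytotoxic: plate controls were DMSO neutral control for no effect and bortezomib positive control for full effect.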 Note: nearly all actives have a fitted effect of over 50% in size. An outline of the steps: (§1)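 Plated cells (500-1,000 per well, growth media) were allowed to settle for 5 hours, treated with compound dilutions for 48 hours, then lysed with CellTiter-Glo for 15 min at room temperature before luminescence reading.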
Background: qHTS replaces the single test concentration by a dilution series.

Experiment [2] can be described thus: qHTS of pediatric cancer cell lines to identify multiple opportunities for drug repurposing: Primary screen for Rh18 cells (AID 1347102). For activity change, negative = cytotoxic: % is set by controls: 0 for no effect and ±100 for the full control effect. Note: nearly all actives have a fitted effect of over 65% in size. An outline of the steps: (§2)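 Cells (500-1,000/well) in growth media were settled 5 h at 37 degrees C, then given compounds for 48 h. Viability was read as CellTiter-Glo luminescence. Primary runs used MIPE at 11 points (0.78 nM-46 µM) and NPC at 8 points (0.59 nM-46 µM); follow-ups used 11 points.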

The nature of experiment [3]: qHTS of pediatric cancer cell lines to identify multiple opportunities for drug repurposing: Primary screen for control Hh wild type fibroblast cells (AID 1347106).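 For activity change, negative = cytotoxic: series mostly up to about 46 µM; % is set by controls: 0 for no effect and ±100 for the full control effect; a drop in luminescence marks cytotoxicity and a rise apparent proliferation.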 Note: nearly all actives have a fitted effect of over 55% in size. An outline of the steps:
as §2

A short description of experiment [4]: qHTS of pediatric cancer cell lines to identify multiple opportunities for drug repurposing: Primary screen for MG 63 (6-TG R) cells (AID 1347105). For activity change, negative = cytotoxic: % is set by controls: 0 for no effect and ±100 for the full control effect. Note: nearly all actives have a fitted effect of over 50% in size. An outline of the steps:
as §1

Experiment [5] is described as follows: qHTS of pediatric cancer cell lines to identify multiple opportunities for drug repurposing: Primary screen for Rh30 cells (AID 1347107). For activity change, negative = cytotoxic: series mostly up to about 46 µM; % is set by controls: 0 for no effect and ±100 for the full control effect. Note: nearly all actives have a fitted effect of over 75% in size. An outline of the steps: as §2
Experiment [6] can be described thus: qHTS of pediatric cancer cell lines to identify multiple opportunities for drug repurposing: Primary screen for Rh41 cells (AID 1347108).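 For activity change, negative = cytotoxic: series mostly up to about 46 µM; luminescence drop marks cytotoxic hits.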 Note: nearly all actives have a fitted effect of over 70% in size. An outline of the steps: as §1
The nature of experiment [7]: qHTS of pediatric cancer cell lines to identify multiple opportunities for drug repurposing: Primary screen for LAN-5 cells (AID 1347100).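 For activity change, negative = cytotoxic: plate controls were DMSO neutral control for no effect and bortezomib positive control for full effect.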 An outline of the steps: as §2
The nature of experiment [8]: qHTS of pediatric cancer cell lines to identify multiple opportunities for drug repurposing: Primary screen for BT-12 cells (AID 1347101).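 For activity change, negative = cytotoxic: plate controls were DMSO for no effect and bortezomib positive control for full effect.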 Note: nearly all actives have a fitted effect of over 25% in size. An outline of the steps: (§3)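 Cells (500-1,000/well) rested 5 h, then received compounds for 48 h; metabolically active cells were measured by CellTiter-Glo luminescence. Final concentrations spanned up to 46 µM (MIPE, 11-point) or 0.59 nM-46 µM (NPC, 8-point) in primary screens, 11-point in follow-ups.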

Experiment [9] is described as follows: qHTS of pediatric cancer cell lines to identify multiple opportunities for drug repurposing: Primary screen for OHS-50 cells (AID 1347103).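 For activity change, negative = cytotoxic: plate controls were DMSO neutral control for no effect and bortezomib positive control for full effect.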 Note: nearly all actives have a fitted effect of over 40% in size. An outline of the steps: as §3
The nature of experiment [10]: qHTS of pediatric cancer cell lines to identify multiple opportunities for drug repurposing: Primary screen for RD cells (AID 1347104).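 For activity change, negative = cytotoxic: plate controls were DMSO for no effect and bortezomib for full effect.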 Note: nearly all actives have a fitted effect of over 55% in size. An outline of the steps: as §1
Potency is the fitted concentration of half-maximal effect.

In the case of `O=[N+]([O-])c1ccc(Nc2ccccc2-c2ccccc2)c2nonc12`, the Potency in [1] is 23.5 µM (active). In addition, the Potency entry in experiment [2] and in [3] was “inactive” throughout.
Take `Oc1ccc(C=Cc2cc(O)cc(O)c2)cc1`: in [1], the Potency is 20.9 µM (active). The Potency entry in experiment [4], in experiment [3], in experiment [5] and in experiment [6] was “inactive” each time.
As for `O=C(c1ccc(F)c(F)c1Nc1ccc(I)cc1F)N1CC(O)([C@H]2CCCCN2)C1`, the Potency in experiment [7] is 0.935 µM (active); in [8], 1.09 µM (active); in [2] it was 16.6 µM (active); in experiment [9] it was 1.09 µM (active); in experiment [10], 0.526 µM (active); in experiment [4], 29.6 µM (active). The Potency is 16.6 µM (active) in experiment [3] and 18.7 µM (active) in experiment [6].
For `CC(C)c1onc(-c2c(Cl)cccc2Cl)c1COc1ccc(C=Cc2cccc(C(=O)O)c2)c(Cl)c1`, the Potency result in [1] and in experiment [3] was “inactive” in each case. Also, in experiment [9], the Potency was 30.6 µM (active).
Turning to `CCCCc1ccc(NS(=O)(=O)c2ccc(C)c(C(=O)N3CCN(c4cccc(C)c4C)CC3)c2)cc1`, the Potency is 23.5 µM (active) in experiment [1] and 33.2 µM (active) in experiment [10]. For the same molecule, in [3], the Potency result was “inactive”.
On to `Cc1ccccc1C(=O)c1ccc(Nc2ccc(Br)cc2N)cc1Cl`, for which, in experiment [1], the Potency is 20.9 µM (active). In [3], the Potency entry was “inactive”.
Take `CN[C@H]1[C@@H](O[C@@H]2[C@H](O[C@@H]3[C@@H](O)[C@@H](O)[C@@H](N=C(N)N)[C@@H](O)[C@@H]3N=C(N)N)O[C@H](C)[C@@]2(O)C=O)O[C@@H](CO)[C@@H](O)[C@H]1O`: the activity change, negative = cytotoxic in experiment [7] is -3.6% [at 9.22 µM]; in experiment [8] it was -1.02% [at 11.5 µM]; in experiment [2], 1.83% [at 9.22 µM]; in experiment [9], 7.71% [at 11.5 µM]; in experiment [10], 1.46% [at 9.22 µM]; in experiment [4], -18.1% [at 9.22 µM]. For the same molecule, the results for the activity change, negative = cytotoxic in [3], in [5] and in experiment [6] were 10.5% [at 9.22 µM], 15.1% [at 9.22 µM] and 17.1% [at 9.22 µM], respectively.
Turning to `NC[C@H]1O[C@H](O[C@@H]2[C@@H](O)[C@@H](O[C@H]3O[C@H](CO)[C@@H](O)[C@H](N)[C@@H]3O)[C@H](N)C[C@@H]2N)[C@H](O)[C@@H](O)[C@H]1O`, the Potency result in [7], in experiment [8], in [2], in experiment [9], in [10] and in experiment [4] was “inactive” in each case. For the same molecule, the Potency entry in experiment [5] and in [6] was “inactive” in each case.
`O=C(O)Cc1cccc(OCCCN(Cc2cccc(C(F)(F)F)c2Cl)CC(c2ccccc2)c2ccccc2)c1`: the Potency entry in experiment [1] and in [3] was “inactive” each time. In addition, the Potency in experiment [9] is 27.3 µM (active); in experiment [10], 33.2 µM (active); in experiment [4], 23.5 µM (active); in experiment [5], 23.5 µM (active); in experiment [6], 23.5 µM (active).
Turning to `NS(=O)(=O)c1cc(Cl)c(Cl)c(S(N)(=O)=O)c1`, the Potency entry in experiment [7], in experiment [8], in experiment [2], in experiment [9], in experiment [10] and in experiment [4] was “inactive” throughout. Further, the Potency entry in [3], in [5] and in [6] was “inactive” each time.
Take `CN(CC=CC#CC(C)(C)C)Cc1cccc2ccccc12`: the Potency entry in experiment [7], in experiment [8], in experiment [2], in experiment [9], in experiment [10] and in experiment [4] was “inactive” throughout. Besides, the Potency result in experiment [3], in experiment [5] and in experiment [6] was “inactive” in each case.
In the case of `Nc1ncnc2c1c(-c1cccc(OCc3ccccc3)c1)cn2C1CC(CN2CCC2)C1` (stereo unspecified), the Potency was 4.69 µM (active) in experiment [7], 0.968 µM (active) in [9], 7.43 µM (active) in experiment [10] and 2.96 µM (active) in experiment [6]. Moreover, the Potency result in experiment [8], in experiment [2] and in experiment [3] was “inactive” in each case.
Turning to `CCC(=C(CC)c1ccc(O)cc1)c1ccc(O)cc1`, the Potency in experiment [1] is 9.35 µM (active); in [9] it was 30.6 µM (active); in experiment [4], 18.7 µM (active). The Potency entry in experiment [3], in experiment [5] and in [6] was “inactive” throughout.
For the molecule `Cc1ccccc1-n1c(Cn2nc(-c3cccc(O)c3)c3c(N)ncnc32)nc2cccc(C)c2c1=O`, the Potency in experiment [1] was 0.833 µM (active); in [10], 0.118 µM (active); in experiment [6], 3.72 µM (active). Further, the Potency result in [3] and in [5] was “inactive” throughout.
With `CC[C@H](C)C(=O)O[C@H]1C[C@H](O)C=C2C=C[C@H](C)[C@H](CC[C@@H](O)C[C@@H](O)CC(=O)O)[C@H]21`, the Potency result in experiment [7], in [8], in experiment [2], in [9], in [10] and in experiment [4] was “inactive” in each case. For the same molecule, the Potency result in experiment [3], in experiment [5] and in [6] was “inactive” throughout.
For the molecule `COc1cc(N2CCN(C)CC2)ccc1Nc1nc(N)c(C(=O)c2c(Cl)cccc2Cl)s1`, the results for the Potency in experiment [1] and in experiment [10] were 14.8 µM (active) and 29.6 µM (active), respectively. The Potency entry in experiment [9], in experiment [4], in experiment [3], in [5] and in experiment [6] was “inactive” throughout.
On to `Cc1cc2nc3c(=O)[nH]c(=O)nc-3n(CC(O)C(O)C(O)CO)c2cc1C` (stereo unspecified), for which the Potency result in [7], in experiment [8], in [2], in experiment [9], in [10] and in experiment [4] was “inactive” in each case. Besides, the Potency result in experiment [3] and in [6] was “inactive” throughout.
In the case of `CCC[C@H](N[C@@H](C)C(=O)N1[C@@H]2CCCC[C@H]2C[C@H]1C(=O)O)C(=O)OCC`, the Potency result in experiment [1], in [4], in experiment [5] and in experiment [6] was “inactive” throughout.
For `C#C[C@]1(O)CC[C@H]2[C@H]3CCc4cc(OC)ccc4[C@H]3CC[C@@]21C`, the Potency entry in [7], in experiment [8], in experiment [2], in experiment [3], in [5] and in experiment [6] was “inactive” each time.
Take `OC[C@H]1O[C@@H](O[C@H]2[C@@H](O)[C@@](O)(CO)O[C@@H]2CO)[C@H](O)[C@@H](O)[C@@H]1O`: the Potency entry in experiment [7], in [8], in [2], in experiment [10], in experiment [4] and in experiment [3] was “inactive” in each case. The Potency result in [5] and in [6] was “inactive” throughout.
